Laboratory results reported in the supplement of paper PMC8975748.
Counter-ions that a name gives are not always drawn.

tested on: Saccharomyces cerevisiae BY4741 SeMeCo community; test: z-score of prototroph abundance vs DMSO median; higher = larger share of this subpopulation than in DMSO controls; details: 10 µM; 24 h; SM minimal medium; subpopulation (auxotrophy): Prototroph
Procedure: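 Fluorescent four-plasmid SeMeCo (self-establishing metabolically cooperating S. cerevisiae BY4741 community; plasmids pH-mRuby2, pL-mWasabi, pU-eCFP, pM-TagRFP657) was grown 24 h in minimal SM medium with each Selleck FDA-approved drug at 10 µM in 384-well plates. Cells were fixed and imaged by high-content confocal microscopy. For each auxotrophic subpopulation (and the prototroph), a z-score gives the deviation from the DMSO vehicle-control population median.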

Compound	z-score of prototroph abundance
CC(=O)O[C@H]1C[C@@H]2CC[C@@H]3[C@H](CC[C@@]4(C)[C@H]3C[C@H]([N+]3(C)CCCCC3)[C@@H]4OC(C)=O)[C@@]2(C)C[C@@H]1[N+]1(C)CCCCC1 [Pancuronium dibromide]	0.97
COc1ccc2c3c([nH]c2c1)C(C)=NCC3 [Harmaline]	3.47
CC(C)N(CCC(C(N)=O)(c1ccccc1)c1ccccn1)C(C)C (centres undefined) [Disopyramide]	-0.35
Oc1cc(Cl)ccc1Oc1ccc(Cl)cc1Cl [Triclosan]	2.53
CC[C@H]1[C@@H]2C[C@H]3[C@@H]4N(C)c5ccccc5[C@]45C[C@@H]([C@@H]2[C@H]5O)N3[C@@H]1O [Ajmaline]	0.22
CCCN1C[C@H](CSC)C[C@@H]2c3cccc4[nH]cc(c34)C[C@H]21 [Pergolide Mesylate]	0.88
CCOC(=O)Nc1ccc(NCc2ccc(F)cc2)cc1N [Retigabine 2HCl]	0.05
COc1ccc(C=O)cc1 [p-Anisaldehyde]	1.5
CN(C)C(=O)Oc1cccc([N+](C)(C)C)c1 [Neostigmine Bromide]	0.27
C=CCN1C[C@H](C(=O)N(CCCN(C)C)C(=O)NCC)C[C@@H]2c3cccc4[nH]cc(c34)C[C@H]21 [Cabergoline]	-0.35
CCN1CC2(OC(=O)c3ccccc3NC(C)=O)CCC(OC)C34C1C(CC23)C1(O)CC(OC)C2CC4C1(O)C2OC (centres undefined) [Lappaconitine]	0.24
C=C[C@H]1CN2CC[C@H]1C[C@H]2[C@H](O)c1ccnc2ccccc12 [Cinchonidine]	-0.41
O=c1[nH]c2ccccc2n1CCCN1CCC(n2c(=O)[nH]c3cc(Cl)ccc32)CC1 [Domperidone]	-0.65
COC(=O)C1=CCCN(C)C1 [Arecoline HBr]	-0.55
N[C@@H]1C[C@H]1c1ccccc1 [Tranylcypromine (2-PCPA) HCl]	0.44
Cn1cc(C2=C(c3cn(C4CCN(Cc5ccccn5)CC4)c4ccccc34)C(=O)NC2=O)c2ccccc21	0.73
CC(NC(C)(C)C)C(=O)c1cccc(Cl)c1 (centres undefined) [Amfebutamone (Bupropion) HCl]	0.49

Compound	z-score of prototroph abundance
CN(C)[C@@H]1C(=O)C(C(N)=O)=C(O)[C@@]2(O)C(=O)C3=C(O)c4c(O)ccc(Cl)c4[C@@](C)(O)[C@H]3C[C@@H]12 [Chlortetracycline HCl]	0.13
O=C(O[C@H]1C[C@H]2CC[C@@H](C1)[N+]21CCCC1)C(O)(c1ccccc1)c1ccccc1 [Trospium chloride]	0.42
Cc1cc(C(C#N)c2ccc(Cl)cc2)c(Cl)cc1NC(=O)c1cc(I)cc(I)c1O (centres undefined) [Closantel]	0
COc1ccc(C(CN(C)C)C2(O)CCCCC2)cc1 (centres undefined) [Venlafaxine]	0.19
C=CN1CCCC1=O.II [Povidone iodine]	-1.1
CN1c2ccccc2C(NCCCCCCC(=O)O)c2ccc(Cl)cc2S1(=O)=O (centres undefined) [Tianeptine sodium]	0
NCC(O)c1ccc(O)cc1 (racemic) [(+,-)-Octopamine HCl]	0.28
CC[C@H]1CN2CC[C@]3(C(=O)Nc4ccccc43)[C@@H]2C[C@@H]1/C(=C\OC)C(=O)OC [Rhynchophylline]	-0.9
CC(C)=CCOc1c2occc2cc2ccc(=O)oc12 [Imperatorin]	-0.8
NC(=O)CN1CCCC1=O [Piracetam]	-1.9
COc1ccc2[nH]cc(CCN)c2c1 [5-Methoxytryptamine]	-0.96
COc1ccc2c(c1)[C@]13CCCC[C@@H]1[C@H](C2)N(C)CC3 [Dextromethorphan hydrobromide hydrate]	0.38
Cc1cc(O)ccc1Cl [Chlorocresol]	0.71
O=c1cccc2n1C[C@@H]1CNC[C@H]2C1 [Cytisine]	0.46
NCCc1c[nH]c2ccc(O)cc12 [Serotonin HCl]	0.67
CN[C@@H]1[C@@H](O)[C@@H](O[C@@H]2[C@@H](O)[C@H](O[C@H]3O[C@H](CN)CC[C@H]3N)[C@@H](N)C[C@H]2N)OC[C@]1(C)O.CN[C@@H]1[C@@H](O)[C@@H](O[C@@H]2[C@@H](O)[C@H](O[C@H]3O[C@H]([C@@H](C)N)CC[C@H]3N)[C@@H](N)C[C@H]2N)OC[C@]1(C)O.CN[C@@H]1[C@@H](O)[C@@H](O[C@@H]2[C@@H](O)[C@H](O[C@H]3O[C@H]([C@@H](C)NC)CC[C@H]3N)[C@@H](N)C[C@H]2N)OC[C@]1(C)O [Gentamicin Sulfate]	0.63
C[N+]1(C)[C@@H]2C[C@@H](OC(=O)[C@H](CO)c3ccccc3)C[C@H]1[C@@H]1O[C@@H]12 [Methscopolamine]	-0.68
